This is an account of results in the supplement of paper PMC12024424.

Where a name gives a salt, the structure may show the parent alone.

This assay concerns Staphylococcus aureus Sa2 (MRSA, cystic fibrosis isolate). The assay is described as follows: growth reduction vs untreated control (viable cell count); higher = stronger antibacterial activity; extreme values may be limits of the assay. Conditions: 0.1 mM; 24 h. On the procedure:
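Single-dose screen of the MedChem Express Drug Repurposing Library (0.1 mM, 1% DMSO) against planktonic MRSA S. aureus Sa2 (CF isolate) in TSB in 96-well plates, 37 °C aerobic, 24 h. Assays were run in triplicate and repeated twice.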
`O=C(O)c1ccc2nc(-c3cc(Cl)cc(Cl)c3)oc2c1` [Tafamidis meglumine] returned a growth reduction of 98%.
As for `COc1cccc2c1C(=O)c1c(O)c3c(c(O)c1C2=O)C[C@@](O)(C(=O)CO)C[C@@H]3O[C@H]1C[C@H](N)[C@@H](O)[C@H](C)O1` [Epirubicin (hydrochloride)], the figure is 100%.
As for `CC(C)COc1ccc(CNC(=O)N(Cc2ccc(F)cc2)C2CCN(C)CC2)cc1` [Pimavanserin tartrate], the growth reduction was 100%.
In turn, `CC(C)(C)NCC(O)COc1ccccc1C1CCCC1` (single isomer, unassigned; (+)) [(+)-Penbutolol] came in with a growth reduction of 94%.
For the compound `Oc1ccc2c(c1)CC[C@H](c1ccccc1)[C@@H]2c1ccc(OCCN2CCCC2)cc1` [Lasofoxifene (Tartrate)], the growth reduction was determined as 100%.
With `C=C1CC[C@H](O)C/C1=C/C=C1\CCC[C@]2(C)[C@@H]([C@H](C)/C=C/[C@H](C)C(C)C)CC[C@@H]12` [Vitamin D2] the figure was 100%; with `C[C@@H](NCCCc1cccc(C(F)(F)F)c1)c1cccc2ccccc12` [Cinacalcet], 100%.
`CS(=O)(=O)c1cc(F)cc2c3c(n(Cc4ccc(Cl)cc4)c12)[C@@H](CC(=O)O)CC3` [Laropiprant]: the growth reduction is 99%.
Consider `O=C(Nc1ccccc1)c1ccccc1O` [Salicylanilide], for which the growth reduction worked out at 93%.
As for `C[C@H]1O[C@@H](n2cc(F)c(=O)[nH]c2=O)[C@H](O)[C@@H]1O` [Doxifluridine], the growth reduction turned out to be 100%.
Consider `O=C(NCc1c(F)cc(F)cc1F)c1cn2c(c(O)c1=O)C(=O)N1[C@H]3CC[C@H](C3)O[C@@H]1C2` [Bictegravir], for which the growth reduction came out at 100%.
With `O=c1oc2ccccc2c(O)c1Cc1c(O)c2ccccc2oc1=O` [Dicoumarol] the figure was 100%; with `O=C(O)C1(c2ccc(-c3ccc(Cl)c(Cl)c3)c(F)c2)CC1` [Itanapraced], 100%.
With `O=C(CCCCCCNC(=O)c1cnc(N(c2ccccc2)c2ccccc2)nc1)NO` [Ricolinostat] the figure was 100%.
As for `CC1CS(=O)(=O)CCN1/N=C/c1ccc([N+](=O)[O-])o1` (centres undefined) [Nifurtimox], the figure is 100%; as for `CC[C@H](C)C(=O)O[C@H]1C[C@@H](C)C=C2C=C[C@H](C)[C@H](CC[C@@H]3C[C@@H](O)CC(=O)O3)[C@H]21` [Lovastatin], 100%.
For `CC/C(=C(\c1ccccc1)c1ccc(OCCN(C)C)cc1)c1ccccc1` [Tamoxifen (Citrate)], the growth reduction was found to be 100%.
With `CC1(C)CC[C@]2(C(=O)O)CC[C@]3(C)[C@H](C(=O)C=C4[C@@]5(C)C=C(C#N)C(=O)C(C)(C)[C@@H]5CC[C@]43C)[C@@H]2C1` [Bardoxolone] the figure was 100%.
Consider `Cc1cc(O[C@@H](CCC(F)(F)F)c2ccc(C(=O)NCCC(=O)O)cc2)cc(C)c1-c1ccc(C(C)(C)C)cc1` [Adomeglivant], for which the growth reduction was determined as 100%.
As for `CSc1ccc(OCc2ncc([N+](=O)[O-])n2C)cc1` [Fexinidazole], the figure is 93%.
With `COc1cccc(OC)c1-c1cc(C(=O)NC2(C(=O)O)C3CC4CC(C3)CC2C4)nn1-c1ccnc2cc(Cl)ccc12` (centres undefined) [Meclinertant] the figure was 100%; with `O=C(c1ccc(OCCN2CCCCC2)cc1)c1c(-c2ccc(O)cc2)sc2cc(O)ccc12` [Raloxifene (hydrochloride)], 93%; with `O=C1NCCN1CCN1CCC(c2cn(-c3ccc(F)cc3)c3ccc(Cl)cc23)CC1` [Sertindole], 97%.
`COc1ccc(NS(=O)(=O)c2c(F)c(F)c(F)c(F)c2F)cc1F` [Batabulin] gave a growth reduction of 98%.
As for `C#C[C@]1(O)CC[C@H]2[C@@H]3CCc4cc(OC)ccc4[C@H]3CC[C@@]21C` [Mestranol], the figure is 93%.
With `Cc1cnc(NC(=O)Nc2cc(Br)c(C)cc2OC[C@@H]2CNCCO2)cn1` [Rabusertib] the figure was 100%.
In turn, `CN(Cc1cnc2nc(N)nc(N)c2n1)c1ccc(C(=O)N[C@@H](CCC(=O)O)C(=O)O)cc1` [Methotrexate] registered a growth reduction of 95%.
With `CCOc1cc(CC(=O)N[C@@H](CC(C)C)c2ccccc2N2CCCCC2)ccc1C(=O)O` [Repaglinide] the figure was 100%.
`COc1cc(NC(C)CCCN)c2ncccc2c1` (centres undefined) [Primaquine (Diphosphate)] had a growth reduction of 94%.
With `COc1cc2c(Oc3ccc(NC(=O)C4(C(=O)Nc5ccc(F)cc5)CC4)cc3F)ccnc2cc1OCCCN1CCOCC1` [Foretinib] the figure was 99%.
In turn, `COc1cc(C)c2c(Oc3cccc(C(F)(F)F)c3)c(OC)cc(NC(C)CCCN)c2n1` (centres undefined) [Tafenoquine (Succinate)] had a growth reduction of 100%.
As for `CC1=CC(=O)c2ccccc2C1=O` [Menadione], the figure is 100%.
For the compound `CSc1ccc(C(=O)/C=C/c2cc(C)c(OC(C)(C)C(=O)O)c(C)c2)cc1` [Elafibranor], the growth reduction came to 95%.
`C1CCC(C(CC2CCCCN2)C2CCCCC2)CC1` (centres undefined) [Perhexiline maleate] had a growth reduction of 100%.
With `COCCNCCc1cccc(Nc2ncc3c(n2)-c2ccccc2[C@H](c2ccccc2F)C3)c1` [Derazantinib] the figure was 100%; with `NC(=O)N1CCC(CC(=O)N2CCC([C@H]3c4ncc(Br)cc4CCc4cc(Cl)cc(Br)c43)CC2)CC1` [Lonafarnib], 96%.
Compound `CC1(C)S[C@@H]2[C@H](NC(=O)[C@H](N)c3ccccc3)C(=O)N2[C@H]1C(=O)OCOC(=O)[C@@H]1N2C(=O)C[C@H]2S(=O)(=O)C1(C)C` [Sultamicillin (tosylate)] displayed a growth reduction of 100%.
As for `C=C[C@@H]1C[C@]1(NC(=O)[C@@H]1C[C@@H]2CN1C(=O)[C@H](C(C)(C)C)NC(=O)O[C@@H]1C[C@H]1CCCCCc1nc3ccc(OC)cc3nc1O2)C(=O)NS(=O)(=O)C1CC1` [Grazoprevir hydrate], the figure is 100%.
With `NCCCC[C@H](NC(=O)[C@@H](NC(=O)[C@H](Cc1c[nH]c2ccccc12)NC(=O)[C@H](CCCCN)NC(=O)[C@H](CCCCN)NC(=O)[C@H](Cc1c[nH]c2ccccc12)NC(=O)[C@H](Cc1c[nH]c2ccccc12)NC(=O)[C@H](CCCCN)NC(=O)[C@@H](N)CCCCN)C(c1ccccc1)c1ccccc1)C(N)=O` the figure was 100%.
